Results on 39 molecules are retold here after PubChem BioAssay (NCI).

The panel holds about 79,000 compounds, 15% with a hit somewhere; the sample as a whole holds those more often. Activity calls are given as the source filed them. Cut-off read from the data, not from the text of the source: active = growth inhibition above about 70%; inactive = the rest.

This test in a line: NCI Yeast Anticancer Drug Screen. Data for the mlh1 rad18 strain (AID 175). Particulars: S. cerevisiae mlh1 rad18 strain growth inhibition; at 50.0 µM (retest, dose inferred, filed as 5.0); active compounds read high. An outline of the steps:
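Compound-treated yeast growth, normalised to vehicle controls. Strain bears defined DNA repair mutations.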
Regarding `CNS(=O)(=O)c1ccccc1C=C(c1ccccc1)c1ccccc1`, the growth inhibition is 91% (active). For `CC(C)c1cc(C(C)C)c(Cl)c(Cl)c1O` (tested in a mixture with another compound) the value was 14% (inactive); for `Nc1cccc2cccnc12`, 66% (inactive); for `C[n+]1c(/C=C/c2ccc(N3CCCC3)cc2)sc2ccccc21`, 98% (active). As for `Nc1cn(C2OC(CC(c3ccccc3)(c3ccccc3)c3ccccc3)C(O)C2O)c(=O)[nH]c1=O` (centres undefined), the growth inhibition is 97% (active). For `c1ccc(Cn2nnc(-c3ccccc3)c2-c2ccccc2)cc1` the value was 94% (active); for `CCCCCC(CCCCC)OC(=O)CCN(CCCCC)CCCCC`, 94% (active); for `C=CCC1(OC(C)=O)CC2C(=O)C(=O)C(C1)N2OC(=O)c1ccccc1` (centres undefined), 98% (active). With `C=CS(=O)(=O)c1ccc([N+](=O)[O-])cc1`, the growth inhibition was 97% (active). With `Cc1ccc(S(=O)(=O)Oc2ccc(C(C)(C)C)cc2Cl)cc1` the figure was 0% (inactive); with `O=C(CCl)N1CCN(C(c2ccccc2)c2ccccc2)CC1`, 97% (active). As for `Oc1ccc2ccccc2c1.[Cu+2]`, the growth inhibition is 33% (inactive). As for `NS(=O)(=O)c1ccc(NC(=O)Cc2nc3ccccc3s2)cc1`, the growth inhibition is 99% (active). For the molecule `O=C(COc1ccc(Cl)cc1)OCCO`, the growth inhibition is 5% (inactive).

As for `NC(=Nc1ccccc1)SCc1ccc([N+](=O)[O-])cc1`, the growth inhibition was 70% (active). As for `N[C@@H]1CCCC[C@@H]1N.O=C([O-])CN(CP(=O)([O-])[O-])CP(=O)([O-])[O-].[Pt+2]`, the growth inhibition is 77% (active). With `C/C=C(\C)CC/C=C/CO[Si](C)(C)C(C)(C)C` the figure was -8% (inactive).

`CCOC(=O)c1cnc2cc3cccccc3n2c1=O`: the growth inhibition was 86% (active).

Take `C(=N\NC1=NCCN1)/c1ccc(-c2cn3cc(/C=N/NC4=NCCN4)ccc3n2)cc1`: the growth inhibition was 99% (active).

Consider `CC(CN(C)C)C(/C=C/c1ccc(F)cc1)=N\Nc1ccccc1` (centres undefined), for which the growth inhibition was 29% (inactive). For `O=C1C(Sc2ccc3ccccc3c2)=C(Sc2ccc3ccccc3c2)C(=O)c2ccccc21` the value was 89% (active); for `CC(O)c1cccnc1` (centres undefined), 51% (inactive). Regarding `Cc1cccc2nc3nc(Cl)c(Cl)nc3n12`, the growth inhibition is 95% (active). Consider `CSc1cc2c(cc1N)Cc1cc(F)ccc1-2`, for which the growth inhibition is 82% (active). For the molecule `CC(C)C1=CC23CCC4C(C)(C(=O)O)CCCC4(C)C2CC1c1c(O)ccc(O)c13` (centres undefined), the growth inhibition is 99% (active). With `C=CCNC(=S)N/N=C(\CCC)c1ccccn1` the figure was 95% (active); with `C#CC(C)(C)OC(C)=O`, 4% (inactive). For the molecule `Cc1cc(N2C(=O)CSC2=S)c([N+](=O)[O-])cc1C`, the growth inhibition is 99% (active). Turning to `Cc1[nH]c(=O)[nH]c(=O)c1CN(C)Cc1cc(Cl)cc(Cl)c1O`, the growth inhibition is 82% (active). On to `CCCCC(CC)C(O)C(=O)O` (centres undefined), for which the growth inhibition was 31% (inactive). For `CCOCCOc1ccc(OCCOCC)cc1`, the growth inhibition is -15% (inactive). Regarding `O=C(O)c1ccc(C(=O)c2ccccc2C(=O)O)cc1`, the growth inhibition is 0% (inactive). As to `CCCCCCCCCCCCCCNC(=O)CCC(NC(=O)c1ccc(N(C)Cc2cnc3nc(N)nc(N)c3n2)cc1)C(=O)NCCCCCCCCCCCCCC` (centres undefined), the growth inhibition was 91% (active).

In the case of `C=C1C(=O)C23OC2C1CCC(=O)C1(C)CC[C@H](OC(C)=O)C(C)(C)[C@H]1CC3O` (some centres undefined), the growth inhibition is 38% (inactive). Turning to `CCCCCCCCCCC(NC(C)=O)(C(=O)OCC)C(=O)OCC`, the growth inhibition was 98% (active). For `ClC(Cl)(Cl)/C=C/c1cnc2ccccc2n1`, the growth inhibition is 99% (active).

For `CCc1nc(N)nc(N)c1-c1ccc(N(C)Cc2ccccc2)c([N+](=O)[O-])c1`, the growth inhibition was -6% (inactive).

With `O=C(COC(=O)C(c1ccccc1)c1ccccc1)c1ccc(Br)cc1`, the growth inhibition is 27% (inactive).

Turning to `OCCN1COc2cc3c(cc2C1)OCN(CCO)C3`, the growth inhibition was 10% (inactive).
